The values that follow come from PubChem BioAssay AID778 (Sanford-Burnham Center for Chemical Genomics, 2007).

SMILES strings stand for the structures. Out of some 96,000 compounds screened, about 20,000 (21%) were called active. A selection follows. A number with no mark means an inactive call.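 The calls were made as follows: active = CYP2C19 inhibition above a set limit at 5 µM in the primary screen (cut at about 50% in these data); inactive = the rest.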

Usually inhibition stands for the drop in the measured response relative to a control, in per cent.

For the experiment, the target named is Cytochrome P450 2C19 (Homo sapiens) (UniProt P33261). In words: blockers of cytochrome P450 2C19 activity – biochemical, luminescence, ADME assay, primary screen (AID 778).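 Also: plate controls were negative control wells for no effect and 2.5 mM tranylcypromine positive control for full effect.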 Particulars: CYP2C19 Supersomes, luciferin-H EGE luminescence, 30 min; at 5 µM; stronger effect = higher value.
Sequence of Cytochrome P450 2C19 (Homo sapiens) (P33261 whole entry, looked up): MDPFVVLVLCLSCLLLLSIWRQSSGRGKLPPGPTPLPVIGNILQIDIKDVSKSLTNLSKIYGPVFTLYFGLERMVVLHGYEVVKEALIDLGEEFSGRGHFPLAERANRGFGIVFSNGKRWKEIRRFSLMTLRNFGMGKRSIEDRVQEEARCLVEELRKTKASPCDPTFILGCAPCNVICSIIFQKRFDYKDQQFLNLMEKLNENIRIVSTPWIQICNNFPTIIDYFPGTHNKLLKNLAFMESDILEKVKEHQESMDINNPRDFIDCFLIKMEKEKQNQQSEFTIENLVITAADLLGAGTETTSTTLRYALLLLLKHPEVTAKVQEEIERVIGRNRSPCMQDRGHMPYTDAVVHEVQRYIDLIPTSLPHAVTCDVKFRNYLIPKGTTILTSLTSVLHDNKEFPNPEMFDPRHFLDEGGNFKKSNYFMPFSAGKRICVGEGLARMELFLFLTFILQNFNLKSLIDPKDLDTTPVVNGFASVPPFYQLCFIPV
`Cc1c(Nc2nc3ccccc3nc2NS(=O)(=O)c2cccs2)c(=O)n(-c2ccccc2)n1C`: the inhibition is 1%.

`ONC(=Nc1ccccc1)c1ccccc1Cl`: the inhibition is 32.8%. On to `CCOC(=O)N1CCN(C(=O)CSc2ccc(Cl)cc2)CC1`, for which the inhibition was 71.6% (active). Turning to `O=C(Nc1ccc(Sc2ccc(Br)cc2)cc1)c1ccco1`, the inhibition was 6.9%. For the compound `O=C(O)C1CCN(S(=O)(=O)N2CCOCC2)CC1`, the inhibition was -3%. In the case of `O=C(O)CCC(=O)NCc1ccc(C(=O)O)cc1`, the inhibition was 3.2%.

For `COc1ccc(NCc2nnc(SCc3ccccc3)n2-c2ccc(OC)cc2)cc1`, the inhibition is 85.8% (active). In the case of `CCOc1nc(OCC)nc(-n2cc(-c3ccccc3)nn2)n1`, the inhibition was 3.5%.

As for `CC1CCCCC1NC(=O)C1CCCN1S(=O)(=O)c1cccc2nsnc12` (stereo not given), the inhibition was 69.3% (active). For `O=C(CSCc1c(F)cccc1Cl)NCC1CCCO1` (stereo not given), the inhibition is 52.6% (active). Regarding `CSCc1cc(N2CCOCC2)nc(SCc2ccc(Cl)cc2Cl)n1`, the inhibition is 50.8% (active). As for `CCCOC(=O)c1[nH]c2c(c1C)C(=O)CC(c1cccs1)C2` (stereo not given), the inhibition is 39.9%. Turning to `O=C1CCC(C(=O)Nc2ccc(OC(F)F)cc2)N1` (stereo not given), the inhibition was 0%. As for `CCn1c(SCC(=O)Nc2nccs2)nnc1-c1ccncc1`, the inhibition was 66.7% (active). As for `O=C1C=C(NCCNc2c(F)c(F)c(CO)c(F)c2F)CCC1`, the inhibition is 4.9%.

Turning to `COc1ccc(CCNC(=O)c2cc3sccc3n2C)cc1OC`, the inhibition was 50.9% (active). In the case of `C=CCn1c(SCc2c(C)noc2C)nc2sc3c(c2c1=O)CCC(C)C3` (stereo not given), the inhibition was 29%. For the compound `CC(C)C(=O)Nc1cccc(NC(=S)NC(=O)C(c2ccccc2)c2ccccc2)c1`, the inhibition is 18.9%.

Regarding `COC(=O)CN(c1nc(C)c(Cl)c(OC)n1)S(=O)(=O)c1ccc(C)cc1`, the inhibition was 19.1%.

On to `CCSC1(SCC)N=C(N)C2(C#N)C(c3ccccc3)NC(C)=CC12C#N` (stereo not given), for which the inhibition is 16.1%. The result for `CCCn1nnc2sc3c(c2c1=O)CCC(C)C3` (stereo not given) reads 28.3%; that for `COc1ccc(C(=O)CN(C(=O)c2ccc(Cl)cc2)N2C(=O)c3ccccc3C2=O)cc1`, 36%; that for `CCOc1ccc(S(=O)(=O)Nc2nc3cc(OC)ccc3s2)cc1`, 16.3%. The same measure for `CC12C(=O)N(n3cnnc3)C(=O)C1C1C=CC2C1` (stereo not given): -13.7%. In the case of `Cc1cc(C)c2c(n1)nn1c(-n3ccnc3)cc(C)nc21`, the inhibition was 4.7%. Regarding `CCc1nnc(NS(=O)(=O)c2ccc(N=Cc3c(C)[nH]n(-c4ccc(C)cc4)c3=O)cc2)s1`, the inhibition was -2.3%. With `O=C(CN1CCN(S(=O)(=O)c2ccc(F)cc2)CC1)Nc1ccccc1F`, the inhibition was 57.1% (active). The same measure for `Nc1c(C(=O)NCc2ccccc2)sc2nc3c(cc12)C(=O)CCC3`: -16.5%; for `O=S(=O)(O)c1nc2ccccc2n1Cc1ccc(Cl)cc1Cl`: 11.3%; for `CCOC(=O)N1CCC(C(N)=O)CC1`: 5.4%. The same measure for `COCCNC(=O)C(c1ccc(C)o1)N(Cc1cccs1)C(=O)c1snc(C(N)=O)c1N` (stereo not given): 2.1%; for `COc1cccc(Nc2ncccc2C(=O)O)c1`: -9.2%.

Turning to `NC(=NC(=O)c1ccccc1)C1=C(O)CCC1=O`, the inhibition was -8%. For `Cc1ccccc1OCc1nnc(SCC(=O)N2c3ccccc3Sc3ccc(Cl)cc32)o1`, the inhibition was 12%. As to `O=C(Nc1nnc(SCc2c(Cl)cccc2Cl)s1)C1CCCO1` (stereo not given), the inhibition was 9.6%. As to `O=C1CN(C(=O)COC(=O)C2CC(=O)N(Cc3ccco3)C2)c2ccccc2N1` (stereo not given), the inhibition was -8.7%. On to `COc1ccc(OC)c(CNC(=O)C2CCCN(c3nc4ccccc4o3)C2)c1` (stereo not given), for which the inhibition was 17.2%. `CCn1c(SCC(=O)Nc2nc3ccc(OC)cc3s2)nnc1-c1ccoc1C`: the inhibition is 51% (active). As for `C/C(=C\C(=O)c1ccccc1)Nc1cccc(O)c1`, the inhibition is 10.3%.

`Cc1ccc(N(C(=O)CC2NC(=O)NC2=O)C2(C(=O)NC3CCCC3)CCCCC2)cc1` (stereo not given): the inhibition was -3.8%. On to `Cc1cnc(NC(=O)C2CCCC2)s1`, for which the inhibition was 17.5%.

In the case of `COc1ccc(CNC(=O)c2cc3c(=O)n4ccccc4nc3n(CC3CCCO3)c2=N)cc1` (stereo not given), the inhibition was 6.2%.

For the compound `CCN1C(=O)/C(=C\N2CCN(c3ccccc3)CC2)SC1=S`, the inhibition was 17.4%. On to `COc1ccc(CNC(=O)C2CCN(S(=O)(=O)N3CCOCC3)CC2)cc1`, for which the inhibition was -11.9%. As to `COC(=O)/C=C/C(=O)NCc1ccco1`, the inhibition was -5.7%. Consider `O=C(CCS(=O)(=O)c1cccc2nsnc12)N1CCN(c2ccccc2F)CC1`, for which the inhibition was 45.5%. For `CCC(=O)Nc1nc2ccccc2n1Cc1ccccc1C`, the inhibition was 49.7%. Take `Cc1noc(C)c1S(=O)(=O)N(CC(=O)Nc1ccc2c(c1)OCCO2)c1ccc(C(C)C)cc1`: the inhibition was 55.8% (active). In the case of `COc1cc(OC)cc(-c2cc3nc(C4CCN(C(=O)OC(C)(C)C)CC4)cc(=O)n3[nH]2)c1`, the inhibition was 2.8%. For `c1cnc(NC2C3CC4CC(C3)CC2C4)nc1` (stereo not given), the inhibition was 26%. For the compound `COC(=O)c1oc2ccc(Br)cc2c1NC(C)=O`, the inhibition was 14.7%. With `CCOC(=O)C1CCN(Cc2coc3ccc(Cl)cc3c2=O)CC1`, the inhibition was 6.5%. For `O=C(OC1CCCCC1=O)c1cccc(S(=O)(=O)NCc2ccccc2)c1` (stereo not given), the inhibition was 41.1%.

Regarding `O=C1c2ccccc2C(=O)N1c1ccccc1S(=O)C(F)(F)F` (stereo not given), the inhibition is 6.6%. The same measure for `O=C(CCCC(=O)N(CC(=O)NC1CCCC1)Cc1ccccc1Cl)Nc1ccccn1`: 77.5% (active). The same measure for `Cc1nc2nc[nH]n2c(=O)c1NC(=O)c1cccc(OCC(C)C)c1`: -12.5%; for `CCOc1ccc(Nc2oc(Cc3ccccc3)nc2C#N)cc1`: 30.6%. The result for `CC(=O)Nc1ccc(C(=O)CSc2nnc(Cc3ccccc3)o2)cc1` reads 16.6%; that for `CCCC(=O)Nc1c(O)c2ccccc2[nH]c1=O`, -8.7%.

As for `Oc1c(C(c2ccco2)N2CCC3(CC2)OCCO3)sc2ncnn12` (stereo not given), the inhibition is 68.4% (active). As for `Cc1cc(/C=C2/SC(=O)N(CC(=O)OC(C)C)C2=O)c(C)n1C`, the inhibition was 1.6%.

Regarding `O=C(Nc1ccc2ccccc2c1)Nc1ccc2snnc2c1`, the inhibition is 5.2%. Consider `Cc1ccc(-c2nn(C(C)(C)C)c3ncnc(N)c23)cc1`, for which the inhibition was 38.5%. For `O=C(Nc1ncc2c(n1)CC(c1ccco1)CC2=O)c1ccc(Cl)cc1` (stereo not given), the inhibition was 28.4%. As for `O=C(CN(c1ccc2c(c1)OCCO2)S(=O)(=O)c1ccccc1)Nc1ccc2c(c1)OCO2`, the inhibition is 26.7%. Turning to `CC(C)Oc1ccc(CCc2n[nH]c(=S)n2Cc2ccccc2)cc1`, the inhibition was 16.7%.

As for `c1ccc(-c2nnc3n2NC(c2ccc4c(c2)OCO4)S3)cc1` (stereo not given), the inhibition is 28.9%. As for `O=C(Nc1ccc(Oc2ccccc2)cc1)c1ccco1`, the inhibition is 59.9% (active). For `C[N+](C)(C)CCNC(=O)c1c(O)c2c([nH]c1=O)CCCC2`, the inhibition was 7.7%. Take `O=C(O)CSCc1ccc(C(=O)O)o1`: the inhibition is -3%. Turning to `CCN1CCN(c2c(Cl)cccc2NC(=O)c2ccc(Br)o2)CC1`, the inhibition is 16%. The same measure for `Cc1cccc(C)c1NC(=O)c1ccc(CN2CCc3ccccc3C2)cc1`: -19.5%; for `Cc1ccc(CNC(=O)C2CC(c3ccccc3[N+](=O)[O-])=NO2)o1` (stereo not given): 61.7% (active); for `CCCCn1c(CN2CCN(CCO)CC2)nc2ccccc21`: 20.4%.

In the case of `CCOC(=O)CSc1nnc(CNC(=O)c2cccs2)n1-c1ccccc1`, the inhibition was -5.7%. For `COc1cccc(NC(=O)c2nn(C34CC5CC(CC(C5)C3)C4)cc2[N+](=O)[O-])c1`, the inhibition was 9.7%. Consider `CC(=O)c1cccc(NC(=O)C2CCCN2S(=O)(=O)c2cccc3nsnc23)c1` (stereo not given), for which the inhibition was 22.5%. For `CC(Oc1ccc(Cl)cc1)c1ccnn1S(C)(=O)=O` (stereo not given), the inhibition is 69.5% (active). With `CN(C)/C=C/C(=O)c1ccccc1F`, the inhibition is -7%. With `CC(C)(C)Oc1ncc(Br)c(OC(C)(C)C)n1`, the inhibition was -12.1%. In the case of `O/N=C1\CC2(Cc3nonc31)OCCO2`, the inhibition was -5.4%.

Turning to `N=c1oc2ccccc2cc1C(=O)N/N=C/c1ccccc1`, the inhibition is 31.7%.

On to `CCOC(=O)CSc1nnc(-c2cccc(Br)c2)o1`, for which the inhibition is 28.9%. Regarding `CC(=O)NC1CC2CCCC(C1)N2CC(=O)Nc1ccccc1` (stereo not given), the inhibition is 11.5%. In the case of `COc1ccc(NC(=O)/C(Cl)=C(/Cl)S(=O)Cc2ccc(C)cc2)cn1` (stereo not given), the inhibition is 33.8%.

Consider `CCOc1ccccc1C1CC(c2ccc(Cl)cc2)Nc2nc(N)nn21` (stereo not given), for which the inhibition is 90.2% (active). For the compound `Cc1cc(S(=O)(=O)NC2CCCCC2)ccc1OCC(=O)NCc1cccnc1`, the inhibition is 20.8%. On to `COC(=O)c1sccc1NC(=O)CCC1CCCC1`, for which the inhibition is -0.5%. For `O=C(CC(NS(=O)(=O)c1ccc(Cl)cc1)c1ccco1)NC1CCCC1` (stereo not given), the inhibition is 62.5% (active).

`CCCCn1c(SCC(=O)NCCc2ccc(OC)c(OC)c2)nc2c1c(=O)n(C)c(=O)n2C`: the inhibition was -14.1%. The same measure for `CCn1c(Cc2ccccc2)nnc1SCC(=O)Nc1ccccc1`: 74% (active); for `O=C(c1cc(-c2cccs2)on1)N1CCCCC1`: 14.3%; for `Cc1cccc(C(=O)Nc2ccccc2-c2nnn(CC(=O)Nc3ccc4c(c3)OCCO4)n2)c1`: -12.5%. Take `CCOC(=O)c1nc(N)sc1C(=O)OCC`: the inhibition is -0.6%. As for `CCN=C1SC(CC(=O)Nc2ccc(C)cc2)C(=O)N1CC` (stereo not given), the inhibition was 38.5%. Regarding `O=C(c1ccco1)N1CCN(CC(=O)N(C2CCCCC2)C2CCS(=O)(=O)C2)CC1` (stereo not given), the inhibition was -21.3%. Take `Oc1ccc(-c2onc3ccc(Cl)cc23)cc1`: the inhibition is 19%.

As for `CCOC(=O)Nc1ccc(S(=O)(=O)N(C)C(C)C)cc1`, the inhibition is 19.6%.

As to `O=C(NCC1CCC(C(=O)O)CC1)OCc1ccccc1` (stereo not given), the inhibition is 2.9%.

As for `O=C1c2ccccc2C(=O)N1CCC(c1ccccc1)c1ccco1` (stereo not given), the inhibition was 22.9%.
